# Screens: PubChem BioAssay, National Center for Advancing Translational Sciences (NCATS)
# DT40 TDP1 CPT: qHTS for Inhibitors of human tyrosyl-DNA phosphodiesterase 1 (TDP1): qHTS in cells in presence of CPT; chicken DT40 Tdp1-/-;hTDP1 cells + 20 nM CPT, ATP luminescence, 48 h; Potency, µM (series often up to 46.2 µM), usual class: inhibitors; hit rate 12% among 420,000; also: nearly all actives have a fitted effect of over 55% in size
#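 Cell growth measured by CellTiter-Glo luminescence after a minimum 48 h, 37 C compound exposure with 20 nM CPT in Tdp1-knockout DT40 cells stably expressing hTDP1, seeded 400/well; qHTS titration format.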
# TDP1 inh: qHTS Assay for Inhibitors of Tyrosyl-DNA Phosphodiesterase (TDP1) | Potency, µM (titrated, usually from 130 µM), actives largely listed as inhibitors | hit rate 0.28% among 350,000 | AID 485290, 2010 | recombinant TDP1, AlphaScreen DNA substrate cleavage; also: nearly all actives have a fitted effect of over 40% in size
# Target sequence (Q9NUW8 whole entry, looked up): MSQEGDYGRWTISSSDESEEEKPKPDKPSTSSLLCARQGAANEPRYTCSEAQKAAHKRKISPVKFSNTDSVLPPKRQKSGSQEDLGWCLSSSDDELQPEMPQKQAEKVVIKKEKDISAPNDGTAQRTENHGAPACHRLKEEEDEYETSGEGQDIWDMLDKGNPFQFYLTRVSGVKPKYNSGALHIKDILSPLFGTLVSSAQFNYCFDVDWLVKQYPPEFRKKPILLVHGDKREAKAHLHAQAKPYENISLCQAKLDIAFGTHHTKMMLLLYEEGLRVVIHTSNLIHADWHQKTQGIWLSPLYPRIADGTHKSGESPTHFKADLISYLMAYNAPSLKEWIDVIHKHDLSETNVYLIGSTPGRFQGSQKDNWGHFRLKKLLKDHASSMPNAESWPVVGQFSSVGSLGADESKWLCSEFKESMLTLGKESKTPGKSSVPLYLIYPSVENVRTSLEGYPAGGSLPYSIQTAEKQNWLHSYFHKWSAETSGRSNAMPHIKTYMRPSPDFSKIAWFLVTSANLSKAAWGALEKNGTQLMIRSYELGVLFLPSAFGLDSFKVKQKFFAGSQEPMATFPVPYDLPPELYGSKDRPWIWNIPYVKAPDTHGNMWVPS
#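 Recombinant human Tdp1 (E. coli-expressed, 1 nM final) preincubated with compounds 15 min at room temperature, then 5'-biotin/3'-phosphotyrosine-FITC DNA substrate (15 nM final) added for 5 min. AlphaScreen beads (10 ug/ml final) added 10 min; cleavage lowers signal.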
# ClpP mod: qHTS Assay for Activators of ClpP; purified B. subtilis ClpP, FRET peptide cleavage, 20 min; Potency, µM (series often up to 57.5 µM); hit rate 1.9% among 340,000; active = well fitted falling curve with a large enough effect; inconclusive = small, poorly fitted or top-dose-only effect; inactive = no such curve, though single readings can be large or run the other way; also: the source files actives as falling curves though it sought activators and does not explain the sign; nearly all actives have a fitted effect of over 65% in size
#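 Buffer: 100 mM Tris/HCl pH8, 100 mM KCl, 0.05% low protease BSA, 2.5% glycerol, 0.01% Tween-20. ClpP 10 microg/mL final; 20 min RT; delta FRET normalized to ADEP and DMSO controls.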
# DT40 TDP1 no CPT: qHTS for Inhibitors of human tyrosyl-DNA phosphodiesterase 1 (TDP1): qHTS in cells in absence of CPT; DT40 Tdp1-/- hTDP1 cells, no CPT, ATP luminescence, 48 h; Potency, µM (highest dose often 46.2 µM), usual class: inhibitors; hit rate 15% among 420,000; AID 686978, 2013; also: nearly all actives have a fitted effect of over 55% in size
#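 Growth of hTDP1-complemented DT40 Tdp1-knockout cells is measured by ATP luminescence after at least 48 hr compound exposure at 37 °C, with DMSO substituting for the 20 nM CPT used in the parallel screen.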
# Hits are given with their value; i = inactive; ? = inconclusive; nt = not tested or not shown; [ ] = dose if it differs, or a comment. Sampled rows, rich in hits. Any-hit rate of the full collection: about 17%. Unless noted, calls follow the shape of the dose curve; as a rule, active = well fitted curve in the direction sought with a large enough effect; inconclusive = small, poorly fitted or top-dose-only effect, or another doubt; inactive = no such curve, though single readings can be large; an effect the other way counts as inactive or inconclusive.
SMILES,DT40 TDP1 CPT,TDP1 inh,ClpP mod,DT40 TDP1 no CPT
O=C(Nc1ccc2nc(SCC(=O)N3CCOCC3)sc2c1)c1cccc(F)c1,23µM,i,i,21µM
COc1ccc(-c2cc3nc(-c4ccccc4)cc(C(F)(F)F)n3n2)cc1,i,nt,i,i
C=CCCCCCCCCCCCC(O)CC(O)COC(C)=O (stereo not drawn) (tested in a mixture with another compound),i,i,nt,i
Cc1ccccc1NC(=S)N1CCN(c2ccccc2Cl)CC1,14.6µM,nt,i,11.6µM
CCCCN1C(=O)C(CC(=O)NCCCN(C)C)CC(C(=O)N2CCOCC2)=C1C (centres undefined),i,nt,i,i
CCOC(=O)Cn1nnnc1CN(Cc1ccccc1)Cc1cc2cc(CC)ccc2[nH]c1=O,21µM,i,i,?
CCn1cnc2c(Nc3cc(F)cc(F)c3)nc(C(=O)COc3c(F)c(F)cc(F)c3F)nc21,nt,i,nt,nt
CCOC(=O)N1CCN(C(=O)c2cnn3c(C(F)F)cc(-c4ccc(C)cc4)nc23)CC1,?,i,i,?
NNC(=O)c1ccc(S(=O)(=O)N2CCc3ccccc32)cc1,i,nt,i,i
Cc1ccc(N2C(N)=NC(N)=NC23CCCC3)c(C)c1,i,i,28µM,?
COc1ccc(OCC(=O)Nc2c(C(=O)N3CCN(C)CC3)oc3ccccc23)cc1,i,i,i,i
CC(C)CC1NC(=O)c2cc3ccccc3cc2-n2c1nc1ccc(F)cc1c2=O (centres undefined),23µM,nt,i,23µM
O=C(CSc1nc2ccccc2c2nc(-c3ccccc3)nn12)Nc1ccc(F)cc1,?,i,i,15µM
CC(C)CNC(=O)COC(=O)c1c2c(nc3ccccc13)CCC2,i,i,nt,?
CCCc1cc(=O)[nH]c(SCC(=O)Nc2ccc(N3CCCCC3)cc2)n1,i,i,nt,?
O=C(CSc1nnc(SCc2ccc(Cl)cc2)s1)N/N=C/c1ccc(Cl)cc1Cl,i,i,i,i
CNc1oc(-c2ccccc2Cl)nc1C#N,i,i,?,i
Cc1cccc(C(C)C)c1NC(=O)Cn1c(=O)oc2cc(S(=O)(=O)N3CCCC3)ccc21,18.4µM,i,i,14.6µM
Cc1cc(Oc2ccccc2)nc(SCC(N)=O)n1,i,i,i,i
Cc1cc(C(=O)N2CCN(c3ccc(F)cc3)CC2)c2c(C)nn(-c3cccc(Cl)c3C)c2n1,20.6µM,i,i,14.6µM
COC(=O)[C@H]1C[C@@H]1[C@H](NC(C)=O)c1ccccc1,nt,i,nt,nt
Cc1ccccc1OCc1nnc(SCc2cc(=O)c3ccccc3[nH]2)n1C,13µM,i,i,14.6µM
Cc1ccc(N2CCN(S(=O)(=O)c3c(C)[nH]c(=O)[nH]c3=O)CC2C)cc1 (centres undefined),i,i,i,i
CC[C@@]1(C(=O)OC)N[C@H](CN(C)C(=O)Nc2ccc(C)cc2)[C@@H]2C(=O)N(Cc3ccccc3)C(=O)[C@@H]21,29µM,i,i,?
CCn1c2ccccc2c2nnc(NN)nc21,?,i,i,?
SMILES,DT40 TDP1 CPT,TDP1 inh,ClpP mod,DT40 TDP1 no CPT
Cc1c(OC(C)C(=O)NCC(O)c2ccccc2)ccc2c3c(c(=O)oc12)CCCC3 (centres undefined),23µM,i,i,?
O=C(NC1CC1)c1sc2cc(Cl)ccc2c1Cl,?,nt,i,11.6µM
COc1ccc(NC(=O)CN2C(=O)COc3ccc(S(=O)(=O)N4CCCCCC4)cc32)cc1,4.6µM,i,i,16µM
COc1cccc(C(=O)Nc2ccc3nc(SCC(=O)N4CCOCC4)sc3c2)c1,14.6µM,i,i,13µM
Cc1ccccc1-c1nc(-c2ccccn2)no1,?,i,nt,?
CCN(CC)C(=O)C1=C(C)N(Cc2ccccc2)C(=O)C(CC(=O)NCc2ccco2)C1 (centres undefined),i,nt,i,i
CN(Cc1ccccc1)C(=O)COC(=O)CCNC(=O)c1ccccc1Cl,i,i,i,i
COc1ccc(OC)c(/C=C/C(=O)N(C)CC(=O)Nc2ccc(C)cc2)c1,6.51µM,i,28.2µM,10.3µM
COCCCNc1oc(-c2ccccc2F)nc1C#N,?,i,i,i
CC(C)CCN(C(=O)COc1ccc(C#N)cc1)c1c(N)n(Cc2ccccc2)c(=O)[nH]c1=O,nt,i,nt,nt
CCN(CC)S(=O)(=O)c1ccc(C(=O)Nc2nnc(COC)o2)cc1,i,i,i,i
CCN1CCN(C(=O)c2nn(-c3ccc(OC)cc3)c(=O)c3c2c2ccccc2n3C)CC1,i,i,i,?
CCOC(=O)C1=C(O)/C(=C\c2ccc(CNS(=O)(=O)c3ccc(Br)cc3)o2)N=C1C,i,i,i,?
COc1cccc(NC(=O)c2cc3c(=O)n(Cc4cccnc4)ccc3nc2C)c1,i,i,i,i
O=C(c1cc(-c2ccncc2)nc2ccc(Cl)cc12)N1CCN(Cc2ccc3c(c2)OCO3)CC1,16.4µM,i,nt,23.1µM
COc1ccc(Nc2ncc(C(=O)N3CCN(c4ccc(OC)cc4)CC3)c3ccccc23)cc1,23µM,i,i,16µM
COc1ccc(N2C(=O)CC(NNc3ncc(Cl)cc3Cl)C2=O)cc1 (centres undefined),14.6µM,i,nt,14.6µM
CC(=O)N1CCN(c2cc(-c3ccccc3)nc3cc(-c4cccc(Cl)c4)nn23)CC1,21µM,nt,?,10µM
CCC[C@@H](CN1CCC[C@H]1CN1C(N)=NC[C@H]1C(C)C)N1C[C@@H](Cc2ccccc2)N(CCCC2CCCC2)C1=N,?,i,i,16µM
O=C(CSc1ccc(Cl)cc1)Nc1ccc(N2CCN(C(=O)c3ccc(Cl)cc3)CC2)cc1,18µM,i,i,15µM
CCOC(=O)COc1ccc(S(=O)(=O)NCc2ccncc2)cc1,?,i,i,?
O=C(COc1ccc(Cl)cc1)Nc1cccc(-c2ccc3nncn3n2)c1,i,i,nt,16µM
CN(C)c1ccc(/C=C/c2ccnc3c(N)cccc23)cc1,2µM,nt,i,1.41µM
C/C(=N/OC(=O)c1ccc(C)cc1)c1ccc(N2C(=O)C3CCCCC3C2=O)cc1 (centres undefined),?,i,i,16.4µM
O=C(OCC(=O)N1CCCCCC1)c1cccc(Cl)c1,i,i,i,i
CN(C)c1ccc(/C=C/c2nccc3ccccc23)cc1,?,nt,i,?
NS(=O)(=O)c1ccc(CCNC(=O)CN2CCC(Cc3ccccc3)CC2)cc1,?,i,nt,16µM
CCOc1ccccc1Nc1sc(C(=O)c2ccc(Cl)cc2)c(N)c1C#N,?,i,i,?
O=C(c1ccc([N+](=O)[O-])o1)N1CCN(Cc2ccccc2)CC1,15µM,i,i,26µM
O=C(Nc1ccc(-c2nc3cc(Cl)ccc3o2)cc1)C1CCCO1 (centres undefined),i,i,28µM,i
